Test results published in PubChem BioAssay (NCI).
About 83,000 compounds went through this panel and 20% of them were active in at least one assay; those are over-represented in the sample as a whole.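 Each cell line was grown in a 96-well plate and treated with one concentration of compound for 48 hours. Values below 10 were considered active.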 Activity calls are given as the source filed them.

test system: OVCAR-4 ovarian; assay: NCI-60 one-dose screen, 48 h (100 = growth as untreated, 0 = no growth, -100 = all killed); settings: 10 µM unless noted
Procedure: Growth inhibition of the OVCAR-4 human tumor cell line is measured as a screen for anti-cancer activity. Cells are grown in 96 well plates and exposed to the test compound for 48 hours. Compounds are tested at a single concentration, which is 10^-5 M for most compounds. The reported endpoint is percent growth (GI% or GIPRCNT), where numbers from 0 - 100% represent growth inhibition, and numbers from -100% - 0 represent cell death. For example, a value of 40 represents 60% growth inhibition. A value of 0 means no net growth occurred over the course of the experiment. A value of -40 indicates 40% of cells at the beginning of the experiment died by the end of the experiment. A value of -100 means all cells are dead at the end of the experiment.
NCI-60 Human Tumor Cell Lines Screen was performed using the standard one-dose NCI protocol, which is described in more detail at https://dtp.cancer.gov/discovery_development/nci-60/default.htm.
Compounds with GIPRCNT values below 10 were considered active. Activity score was based on GIPRCNT using the following formula: […]
Score is 0 for GIPRCNT values of 100 or above, 50 for GIPRCNT values of 0, and 100 for GIPRCNT values of -100.

Row | SMILES | growth
1 | N=C(N)c1ccc(OCCCCCCCCCCOc2ccc(C(=N)N)cc2)cc1 | -95.8% (active)
2 | CCCCC[n+]1ccc(SCC(=O)N(C)c2ccc(Oc3ccccc3)cc2)c2ccccc21 | 92.6% (inactive)
3 | CCOC(=O)/C(C#N)=C1/NNC(=Nc2cccnc2)S1 | 100% (inactive)
4 | CCCC/C=N/NC(=S)NCc1ccccc1 | 96.3% (inactive)
5 | O=C(c1nc2ccccc2[nH]1)C1C(c2ccc(Br)cc2)C2CC3CCCC[C@H]3N2[C@@]12C(=O)Nc1cc(Cl)ccc12 (stereo not given in full) | 34.7% (inactive)
6 | COc1cc2c(c(OC)c1OC)-c1ccc(NNC(=S)N(Cc3cccc(C[N+](Cc4cccc(CNC56CC7CC(CC(C7)C5)C6)c4)(Cc4cccc(CNC56CC7CC(CC(C7)C5)C6)c4)Cc4cccc(CN(C(=S)NNc5ccc6c(cc5=O)[C@@H](NC(C)=O)CCc5cc(OC)c(OC)c(OC)c5-6)C56CC7CC(CC(C7)C5)C6)c4)c3)C34CC5CC(CC(C5)C3)C4)c(=O)cc1[C@@H](NC(C)=O)CC2 (stereo not given in full) | 29.3% (inactive)
7 | O=C(Nc1ncc(Cc2cc(Cl)ccc2Cl)s1)c1cccs1 | 80% (inactive)
8 | CCOC(=O)C1=C(C)NC(SCc2cc(=O)oc3ccc(F)cc23)=N[C@@H]1c1cccc2ccccc12 | 102% (inactive)
9 | O=S(=O)(NCCNc1nccc(-c2c(-c3cccc(O)c3)nc3occn23)n1)c1cccc(F)c1 | 121% (inactive)
10 | CCOC(=O)Oc1c(OC)cc(C(=O)c2ccc(OC)c(O)c2OC)cc1OC | 75.3% (inactive)
11 | NCCCCCCNc1cc(-c2cccc(OC(F)(F)F)c2)nc2ccc(N3CCCC3)cc12 | -39.8% (active)
12 | Cc1ccc(C(=O)/C(=C\c2ccc([N+](=O)[O-])cc2)S(=O)Cc2ccc(Cl)cc2)cc1 (stereo not given) | 58.9% (inactive)
13 | COc1ccc(C(=O)C2C(C#N)C(C#N)C3c4ccccc4C=CN23)cc1 (stereo not given) | 62.9% (inactive)
14 | CC(=O)c1cc2c(N)c(C(=O)Nc3cccc4ccncc34)sc2nc1C | 110% (inactive)
15 | C=CCN1C(=O)/C(=C/C(=O)OC)S/C1=N\NC(=O)c1cc2ccc1/C=C\c1ccc(cc1)/C=C\2 | 97.1% (inactive)
16 | COc1cc(/C=C\c2cc(OC)c(OC)c(OC)c2)cc(NC(=O)/C=C/c2cc(OC)c(OC)c(OC)c2)c1OC | 61% (inactive)
17 | NNC(=O)c1ccc(-n2nc(-c3ccccc3)c3ccccc32)cc1 | 23.9% (inactive)
18 | CC(C)(C)c1cc(C=O)cc(C(C)(C)C)c1O | 98.7% (inactive)
19 | CC1(C)NCCC[C@]2(C)[C@H]3CC(=O)[C@H]4[C@@H]5C[C@](C)(CO)CC[C@]5(C)CC[C@@]4(C)[C@]3(C)CC[C@@H]12 | 92% (inactive)
20 | CCN(c1ccccc1)S(=O)(=O)c1cc([N+](=O)[O-])ccc1Cl | 25.1% (inactive)

Row | SMILES | growth
21 | Cc1ccc(NC(=O)c2cc(-c3nc4ccccc4s3)c(=O)n(NS(=O)(=O)c3ccc(Cl)cc3)c2N)cc1 | 103% (inactive)
22 | COc1ccc(-c2[nH][nH]c(=O)c2-c2nc3ccccc3s2)cc1 | 109% (inactive)
23 | CCSCC1CC(O)(c2ccccc2)CC(c2ccc(F)cc2)O1 (stereo not given) | 24.5% (inactive)
24 | O=C1Nc2ccc(F)cc2/C1=C\c1c(-c2ccccc2)nc2ccccn12 | 94.6% (inactive)
25 | O=C(Cc1ccc(/C=C/C(=O)c2ncc[nH]2)cc1)Nc1ccc(Cl)cc1 | 37.5% (inactive)
26 | CCc1ccc(-c2cn3ccnc3c(-c3ccc4ncn(Cc5ccccc5)c4c3)n2)cc1 | 64.9% (inactive)
27 | C/C(=N\NC(=O)CSc1nc2ccccc2c(=O)n1CCc1ccc(S(N)(=O)=O)cc1)c1ccccn1 | 19.5% (inactive)
28 | O=C(/C(=C/c1ccc([N+](=O)[O-])cc1)SCc1ccc(F)cc1)c1ccc(F)cc1 | 73.2% (inactive)
29 | Cc1ncc(C(=O)Nc2ccc(CN3CCN(C)CC3)c(C(F)(F)F)c2)cc1C#Cc1cnc(N)cc1C#N | 30.2% (inactive)
30 | O=[N+]([O-])CC(c1ccccc1F)c1c[nH]c2ccccc12 (stereo not given) | 97.3% (inactive)
31 | Cc1ccc(C(=O)/C(=C/c2ccc([N+](=O)[O-])cc2)SCc2ccc(Cl)cc2)cc1 | 58.8% (inactive)
32 | Cc1cnc(C(=O)Nc2nc3ccc(S(=O)(=O)Nc4ccc(C5(C(F)(F)F)CC5)cc4)cc3[nH]2)cn1 | 32.9% (inactive)
33 | CCCCOc1ccc(/C(C)=N/Nc2cc(C)nc3ccc(Br)cc23)cc1 | 101% (inactive)
34 | COc1cc(C(=O)Nc2cc3c(cc2Oc2cc(C)cc(C)c2)C(=O)N(C)[C@@H](CC(=O)N(C)O)C(=O)N3)c(Br)c(OC)c1OC | -33.3% (active)
35 | COc1ccc(C(=O)C2C(C#N)C(C#N)C3C=Cc4ccccc4N32)cc1 (stereo not given) | 46.4% (inactive)
36 | COC1=CC(=O)c2ccccc2C1=O | 70.4% (inactive)
37 | O=C(CCN1CCCC1)Nc1ccc2c(Nc3ccc(F)cc3)c3ccccc3nc2c1 | -16.1% (active)
38 | COc1ccccc1NC(=O)C1CC(c2ccc(F)cc2)=NO1 (stereo not given) | 102% (inactive)
39 | CC(C)(C)[Si](C)(C)OC1[C@@H](O[Si](C)(C)C(C)(C)C)[C@@H](CNC(=O)NC(=O)CCl)O[C@H]1n1cnc2c(NC(=O)Nc3ccccc3)ncnc21 (stereo not given in full) | -42.3% (active)
40 | O=C(C1CCC1)N1N=C(c2ccc(-n3ccc(C(F)(F)F)n3)cc2)CC1c1ccc[nH]1 (stereo not given) | 112% (inactive)
